Inconclusive results are not listed. Calls of active or inactive are those of the source. Calls follow the shape of the dose curve; as a rule, active = well fitted inhibition curve with a large enough effect; inconclusive = small, poorly fitted or top-dose-only effect; inactive = no such curve, though single readings can be large or run the other way.
Potency is read from the fitted curve at half-maximal effect.

The assay in a line: qHTS Screen of the MIPE 4.0 Collection Against Ewings Sarcoma (TC71) (AID 1259253). Also: nearly all actives have a fitted effect of over 40% in size.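 As to viability (% of DMSO): 100% = DMSO-treated cells and 0% = medium-only wells without cells.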 The note with it: TC71 Ewing sarcoma viability, CellTiter-Glo, 48 h; series mostly up to 45.8 µM; viability (% of DMSO): at the top concentration. An excerpt: There is a large unmet medical need for treatments for Ewing sarcoma, a pediatric sarcoma. We sought to identify compounds that inhibited Ewing sarcoma cells in vitro with the goal to then test promising drugs in two drug combinations in vitro to look for synergistic drug combinations. Promising combinations would then proceed to additional validation, including in vivo testing.
Using the NCATS developed oncology compound library called the Mechanism of Interrogation Plate (MIPE), four Ewing sarcoma cell lines were evaluated (TC32, TC71, RDES, EW8). Compounds, in a 12-point titration series, were incubated with cells for 48 hours and the read out was cell viability (CellTiter-Glo from Promega). These initial experiments were used to select appropriate concentrations of each single agent for subsequent two-drug matrix combinations such that the concentrations in the matrices would span both activity and non-activity.
Cells, in the log phase of growth, were seeded in 5 uL of RPMI plus 5% FBS, […] L-glutamine, 100 U/ml penicillin and 100 ug/ml streptomycin into 1536-well solid-bottom white tissue culture treated Greiner Bio One Plates (789173-F) using a MultiDrop Combi (Thermofisher Scientific) dispenser and a small sterile cassette. One column was media alone to be used as a :"no cells" control. The plates were then covered with sterilized stainless steel gasketed lids from Kalypsys. After allowing cells to attach for 4 hours, 23 nL of test compound or control (negative control DMSO and positive control 9.2 uM Bortezomib-final) were added from a 1536-well polypropylene compound source plate to each well using a 1536 head pin tool from Kalypsys. Cells were then incubated for 48 hours at 37C, 95% relative humidity and 5% CO2. After 48 hours, plates were removed from the incubator and 3 uL of CellTiter-Glo (Promega) was added using an Aurora Flying Reagent Dispenser Bioraptor. Plates were incubated at room temperature for 10 minutes prior to reading the luminescence on the Viewlux (PerkinElmer). The relative luciferase units are used to calculate the percent activity using the activity of DMSO in the cells and no cells columns for normalization of no inhibition and full inhibition respectively.
In general terms: Quantitative high-throughput screening tests each substance at several concentrations.
Take `O=C(O)CSCC(=O)NC1CCSC1=O` (stereo not given): the “viability (% of DMSO)” value was 133% (inactive).
The same measure, in the same setting: for `COc1c(N2CCNC(C)C2)c(F)cc2c(=O)c(C(=O)O)cn(C3CC3)c12` (stereo not given) the value was 118% (inactive).
Take `CCOC(=O)[C@H](CCc1ccccc1)N[C@H]1CS[C@H](c2cccs2)CN(CC(=O)O)C1=O`: the Potency was 5.9 µM (active).
On to `CCOC(=O)[C@H](CCc1ccccc1)N[C@H]1CCc2ccccc2N(CC(=O)O)C1=O`, for which the Potency was 20.9 µM (active).
For the compound `OCc1ccc(-c2nn(Cc3ccccc3)c3ccccc23)o1`, the Potency is 14.8 µM (active).
On to `C[C@]12C=CC(=O)C=C1CC[C@@H]1[C@@H]2C(=O)C[C@@]2(C)[C@H]1CC[C@]2(O)C(=O)CO`, for which the “viability (% of DMSO)” value is 130% [at 23.2 µM] (inactive).
On the same count and under the same terms, for `CC1(C)[C@H](C(=O)O)N2C(=O)C[C@H]2S1(=O)=O` the value was 134% (inactive); for `N[C@@H](C(=O)N[C@@H]1C(=O)N2C(C(=O)O)=C(Cl)CS[C@H]12)c1ccccc1`, 131% (inactive).
Still for that read-out and setting: the value for `CNNCc1ccc(C(=O)NC(C)C)cc1` was 149% (inactive); that for `Cn1c(=O)c2c(ncn2CC(O)CO)n(C)c1=O` (stereo not given) was 122% (inactive).
Still for that read-out and setting: for `CCn1cc(C(=O)O)c(=O)c2cc(F)c(N3CCNCC3)cc21` the value was 149% (inactive).
With `C#CCN[C@@H]1CCc2ccccc21`, the “viability (% of DMSO)” value is 116% (inactive).
Still for that read-out and setting: for `COC(c1ccccc1)(c1ccccc1)[C@H](Oc1nc(C)cc(C)n1)C(=O)O` the value was 117% (inactive); for `COc1cccc(N(C)C(=S)Oc2ccc3c(c2)CCCC3)n1`, 99.2% (inactive).
Consider `COc1ccc2cc3[n+](cc2c1OC)CCc1cc2c(cc1-3)OCO2`, for which the Potency was 5.9 µM (active).
Regarding `Cc1nnc(C(=O)NC(C)(C)c2nc(C(=O)NCc3ccc(F)cc3)c(O)c(=O)n2C)o1`, the “viability (% of DMSO)” value is 112% (inactive).
In the case of `O=NN(CCCl)C(=O)NC1CCCCC1`, the “viability (% of DMSO)” value was 147% (inactive).
Still for that read-out and setting: for `CCN(CC)CCn1c(=O)c(Cc2ccc(OC)cc2)nc2ccccc21` the value was 113% (inactive); for `CC1CC2C3CCC4=CC(=O)C=C[C@]4(C)[C@@]3(F)[C@@H](O)C[C@]2(C)[C@@]1(O)C(=O)CO` (stereo not given in full), 113% (inactive).
On to `Nc1nc(N)nc(-c2cc(Cl)ccc2Cl)n1`, for which the “viability (% of DMSO)” value was 107% (inactive).
For `CN1CCCC(n2nc(Cc3ccc(Cl)cc3)c3ccccc3c2=O)CC1` (stereo not given), the Potency is 2.64 µM (active).
As for `Cc1noc(NS(=O)(=O)c2ccc(N)cc2)c1C`, the “viability (% of DMSO)” value was 111% (inactive).
The same measure, in the same setting: the value for `CC[C@H](NC(C)C)[C@H](O)c1ccc(O)c2[nH]c(=O)ccc12` was 106% (inactive).
Take `CO[C@@]12[C@H](COC(N)=O)C3=C(C(=O)C(C)=C(N)C3=O)N1C[C@@H]1N[C@@H]12`: the Potency is 0.0418 µM (active).
On to `C[C@@H]1CN(c2c(F)c(N)c3c(=O)c(C(=O)O)cn(C4CC4)c3c2F)C[C@H](C)N1`, for which the “viability (% of DMSO)” value is 127% [at 23.2 µM] (inactive).
As for `NC1(c2ccc(-c3nc4ccn5c(=O)[nH]nc5c4cc3-c3ccccc3)cc2)CCC1`, the Potency was 20.9 µM (active).
As to `NC(=O)c1ccc2[nH]ccc2c1`, the “viability (% of DMSO)” value is 130% (inactive).
For the compound `Nc1nc(=S)c2[nH]cnc2[nH]1`, the Potency is 0.935 µM (active).
The same measure, in the same setting: for `COC(=O)Nc1nc2ccc(C(=O)c3ccccc3)cc2[nH]1` the value was 1.48 µM (active); for `COC(=O)Nc1nc2ccc(Sc3ccccc3)cc2[nH]1`, 1.66 µM (active).
`CC(N)C12CC3CC(CC(C3)C1)C2` (stereo not given): the “viability (% of DMSO)” value was 119% (inactive).
On the same count and under the same terms, for `CCOCC(O)COc1ccc(NC(=O)CC[S+](C)C)cc1` (stereo not given) the value was 124% (inactive); for `Cc1ccnc2c1NC(=O)c1cccnc1N2C1CC1`, 133% (inactive).
The same measure, in the same setting: for `O=P(O)(O)C(O)(Cc1cccnc1)P(=O)(O)O` the value was 112% (inactive).
`CC(C)Cn1cnc2c(N)nc3ccccc3c21`: the Potency is 18.7 µM (active).
On to `COc1nc(N)nc2c1ncn2[C@@H]1O[C@H](CO)[C@@H](O)[C@@H]1O`, for which the “viability (% of DMSO)” value was 120% (inactive).
The same measure, in the same setting: for `CN1CCN(c2c(F)cc3c(=O)c(C(=O)O)cn(CCF)c3c2F)CC1` the value was 130% (inactive); for `CCC(C)(C)c1ccc(CC(C)CN2C[C@@H](C)O[C@@H](C)C2)cc1` (stereo not given in full), 100% (inactive).
Still for that read-out and setting: the value for `O=C(O)c1cn(C2CC2)c2cc(N3CCNCC3)c(F)cc2c1=O` was 138% (inactive).
As for `C[C@@H](NCCCc1cccc(C(F)(F)F)c1)c1cccc2ccccc12`, the Potency was 1.48 µM (active).

Source of the values: PubChem BioAssay (NCATS).
